Measured values published in PubChem BioAssay AID652058 (Broad Institute, 2013).
The campaign covered roughly 1,200 compounds. About 870 (72%) were called active. About 3% were inconclusive and are not listed.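 The calls were made as follows: active = every test run fits a falling curve whose half-maximal concentration is at most twice the top valid dose; inconclusive = runs disagree, or flat 30 to 70% inhibition, or poor fit; inactive = every run inactive: flat, rising or weaker potency.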 The set was probably picked from earlier hits. A selection follows. Results with a measured potency or affinity are listed apart.

Assay: ZM109 Env clade C HIV-1 fusion inhibitors, dose response, HeLa effector, CEM target cells, luciferase, cherry-pick (AID 652058);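 also: 0% = neutral control wells and -100% = maraviroc 300 nM wells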
Details: HeLa Env/CEM cell fusion, 16-24 h; series mostly up to 35 µM; activity change, negative = inhibition: at the top concentration

Activity change, negative = inhibition, inactive:
Cc1[nH]c2ccccc2c1/C=N\NC(=O)c1ccccc1Cl 39.8%
COc1ccc(CCNC(=O)C2CCCN(Cc3nc(-c4cccc(Cl)c4)oc3C)C2)cc1OC (stereo not drawn) -35.4%
O=C(NCc1cccc(F)c1)[C@@H]1[C@@H](CO)[C@@H]2Cn3c(ccc(-c4cccnc4)c3=O)[C@H]1N2CC1CC1 -17.1%
CCCNC(=O)N1[C@H](C#N)[C@H](c2ccc(-c3cccc(OC)c3)cc2)[C@@H]1CO 127%
N#C[C@@H]1[C@H](c2ccc(-c3ccccc3F)cc2)[C@@H](CO)N1C(=O)Cc1ccccc1 -31.2%
S=c1nc[nH]c2c1[nH]c1ccc(Cl)cc12 77%
Cc1cc(C(=O)CN2C(=O)c3ccccc3S2(=O)=O)c(C)n1C(C)C -55.3%
Cc1onc(-c2ccccc2)c1C(=O)Nc1ccc(Br)cc1Cl -20.5%
Cc1onc(-c2ccccc2)c1C(=O)NC(=S)NNC(=O)c1ccc(O)cc1 41%
COc1ccc(S(=O)(=O)NC[C@@H]2CC[C@H]3[C@H](CN3Cc3cc(F)ccc3F)O2)cc1 19.1%
CO[C@@H]1CN(C)C(=O)c2ccc(NS(C)(=O)=O)cc2OC[C@@H](C)N(C(=O)C2CCCCC2)C[C@H]1C 135%
CCS(=O)(=O)Nc1ccc2c(c1)C(=O)N(C)C[C@H](OC)[C@@H](C)CN(C(=O)C1CCC1)[C@H](C)CO2 101%
CO[C@H]1CN(C)C(=O)c2cc(NC(=O)C3CCOCC3)ccc2OC[C@H](C)N(Cc2nccs2)C[C@H]1C -16.3%
CCCC(=O)Nc1ccc2c(c1)OC[C@@H](C)N(C(=O)CN(C)C)C[C@H](C)[C@@H](OC)CN(C)C2=O -17.8%
CO[C@@H]1CN(C)C(=O)c2cc(NS(=O)(=O)c3ccc(C)cc3)ccc2OC[C@H](C)N(C(=O)NC(C)C)C[C@@H]1C 59.6%
CCC(=O)Nc1ccc2c(c1)C(=O)N(C)C[C@@H](OC)[C@H](C)CN(C(=O)CC)[C@@H](C)CO2 55.8%
CCCC(=O)Nc1ccc2c(c1)C(=O)N(C)C[C@@H](OC)[C@@H](C)CN(Cc1nccs1)[C@@H](C)CO2 1.12%
Clc1ccc2c(c1)C1=C(C(c3ccncc3)O2)C(c2ccc(Br)cc2)n2ncnc2N1 (stereo not drawn) 36.6%
COc1ccc(CC(=O)Nc2cccc(S(=O)(=O)N3CCCCCC3)c2)cc1OC -2.63% [at 16 µM]
CC1CCCC(C)N1CCCNC(=O)c1nn(C)c2c1CSc1ccccc1-2 (stereo not drawn) 20.6%
CN1C(=O)C2(c3ccccc31)N(C)CC(c1ccccc1)C21SC(=S)N(Cc2ccco2)C1=O (stereo not drawn) 6.82%
O=C(Nc1ccc(S(=O)(=O)N2CCCC2)cc1)c1ccc(CN2CCOCC2)cc1 -10.5%
CCN(CC)c1ccc(/C=N/N2C(C)CCCC2C)c(O)c1 (stereo not drawn) 35.2%
Nc1nonc1C(=O)NCCNCc1cc(Br)ccc1OCc1ccccc1F -2.3%
Cn1c(SCc2nc(-c3ccc(Cl)cc3)no2)nnc1-c1cccs1 -18.2%
Cc1ccc(COC(=O)c2cc(S(=O)(=O)N3CCCCC3)ccc2N2CCOCC2)cc1 47%
O=C(COC(=O)c1cc(S(=O)(=O)N2CCOCC2)ccc1O)NCc1ccc2c(c1)OCO2 2.67%
CCNC1CCC(Nc2ccnc3cc(Cl)ccc23)CC1 (stereo not drawn) -13.6%
CCC(C)NS(=O)(=O)c1ccc(S(=O)(=O)N2CCCC3(CCCCC3)C2)cc1 (stereo not drawn) -47.6%
CC(=O)Nc1ccc(NC(=O)CN(c2ccc(C34CC5CC(CC(C5)C3)C4)cc2)S(C)(=O)=O)cc1 197%
CC(CCc1ccco1)NC(=O)CCc1nnc2ccc(NCc3ccccc3Cl)nn12 (stereo not drawn) 147%
CCOc1ccccc1CNc1ncnc2ccc(-c3c(C)noc3C)cc12 -26.9%
OCC[C@@H]1C[C@@H](O)[C@H](O)[C@]2(OCc3ccccc32)O1 -30.9%
Cc1ccc2c(c1)c1c3n2CCN(CCC#N)C3CCC1 (stereo not drawn) 72.5%
COc1ccccc1S(=O)(=O)n1cc(Cc2ccccc2)c(N)n1 2.38%
CCc1nc2ccccc2c(C(=O)OCC(=O)Nc2cccc(S(=O)(=O)N3CCOCC3)c2)c1C 168%
COc1ccc(/C(C)=N/NC(=O)c2cccc(S(=O)(=O)N3CCCC3)c2)c(O)c1 -36.4% [at 16 µM]
COc1ccc(C(O)c2nc3ccccc3n2C)cc1OC (stereo not drawn) -23.7%
CCCCCn1c(C(C)NC(=O)CCC)nc2ccccc21 (stereo not drawn) -31%
C=CCNc1nc2c(c(=O)n(C)c(=O)n2C)n1CCCCCC 155%
Cc1cc2c3c(c1)C1(SCC(=O)N1c1ccc(F)cc1)C(=O)N3C(C)(C)CC2C (stereo not drawn) -68.3% [at 15 µM]
Nc1cc2c(cc1Br)[nH]c(=O)c1ccccc12 -25.2%
CCc1nnc(NC(=O)[C@@H](NC(=O)c2cccc(S(=O)(=O)N(CC)CC)c2)C(C)C)s1 39.5%
COc1ccc(N2CCN(C(=O)C3CCC(Cn4c(=S)[nH]c5ccccc5c4=O)CC3)CC2)cc1 (stereo not drawn) -44.6%
Fc1ccc(-n2nnnc2-c2cnc(-c3cccs3)nc2C(F)(F)F)cc1 91% [at 16 µM]
O=C(N/N=C/c1ccc(-n2ccnc2)cc1)c1cccs1 73.5%
Cc1ccc2c(c1)c1c3n2CCN(CC(N)=O)C3CCC1 (stereo not drawn) 81.6%
COc1ccc2[nH]c3c(N4CCC(O)(c5cccc(C(F)(F)F)c5)CC4)ncnc3c2c1 -82.8%
CCOC(=O)C(C)Oc1cccc2c(=O)n(CC(=O)NCCc3ccc(OC)c(OC)c3)ccc12 (stereo not drawn) -38.6%
CC1(C(=O)NCc2ccc3c(c2)OCO3)CCN1Cc1csc2ccccc12 (stereo not drawn) -13.3%
COc1ccc(NS(=O)(=O)c2ccc3c(c2)OCCO3)cc1OC -10.5%
COc1ccc(NS(=O)(=O)c2cccc(C(=O)NNC(=O)CNC(=O)c3ccc(C)cc3)c2)cc1 35.8%
O=C(Cc1ccc(Cl)cc1Cl)Nc1ccncc1 -15.2%
COc1ccc(/C=C/c2nc(S(=O)(=O)c3ccccc3)c(NCCCN(C)C)o2)cc1OC -36.4% [at 16 µM]
COC(=O)c1ccc(NC(=O)c2ccc(CN3CCOCC3)cc2)cc1 -20.5%
Nc1ccn([C@@H]2O[C@H](C(=O)NCc3ccc4c(c3)OCO4)[C@@H](O)[C@H]2O)c(=O)n1 14.6%
CC(C)CC#Cc1ccc2c(c1)O[C@@H](CN(C)S(=O)(=O)c1ccc(F)cc1)[C@H](C)CN([C@@H](C)CO)S2(=O)=O -29.4%
Cc1cc2ncn(S(=O)(=O)N3CCCCC3)c2cc1C 1.39%
CCN1CCN(S(=O)(=O)c2ccc(Cl)c(C(=O)Nc3ccccc3N3CCCC3)c2)CC1 21.8%
CNC[C@@H]1Oc2c(N)cccc2C(=O)N([C@@H](C)CO)C[C@@H]1C 15.9%
C[C@@H]1CN([C@@H](C)CO)C(=O)c2cccc(NC(=O)c3cnccn3)c2O[C@H]1CN(C)Cc1ccc(Cl)c(Cl)c1 95.2%
C[C@H]1CN([C@@H](C)CO)C(=O)c2cccc(NC(=O)C3CCCCC3)c2O[C@H]1CN(C)S(C)(=O)=O 11.4%
c1csc(-c2csc3ncnc(NCCCN4CCOCC4)c23)c1 -26.2%
Oc1ccc(C=NNc2ccccn2)c(O)c1 23.9% [at 16 µM]
COc1ccc(-c2nnc(Nc3nc4c(OC)cccc4s3)o2)cc1 5.13%
CCn1ncc(C2=NOC(C(=O)Nc3ccc(C)cc3)C2)c1C (stereo not drawn) 6.73% [at 16 µM]
Cc1ccc(-n2nnnc2-c2cnn(-c3ccc(F)cc3)c2C(F)(F)F)cc1 4.65%
C[C@@H]1CN([C@H](C)CO)C(=O)c2cc(NS(=O)(=O)c3ccc(F)cc3)ccc2O[C@H]1CN(C)Cc1ccc(C(F)(F)F)cc1 -41.2%
C[C@H](CO)N1C[C@H](C)[C@H](CN(C)C(=O)Nc2ccccc2)Oc2c(NS(=O)(=O)c3ccc(F)cc3)cccc2C1=O 84.3% [at 16 µM]
CNC[C@H]1Oc2c(NC(=O)Nc3ccc(C(F)(F)F)cc3)cccc2C(=O)N([C@@H](C)CO)C[C@H]1C 39.4% [at 16 µM]
Cc1ccc(-n2ncc3c(N4CCN(c5ccccc5)CC4)ncnc32)c(C)c1 181%
Cc1ccc(Cn2ncc3c(N4CCN(c5ccc(C)cc5)CC4)ncnc32)cc1 -44.6%
COc1cccc(CNc2nc(NCc3ccccc3OC)nc3ccsc23)c1 -21.1%
CCOc1ccc(-c2cc(CCCC(=O)Nc3cccc(OC)c3)no2)cc1 71.3%
Cc1cc(C(C)(C)C)oc1C(=O)N(CC(=O)NC1CCCC1)Cc1ccc(Cl)cc1 -42.4%
CCCc1cc(C(=O)NCc2ccc(OC)cc2)no1 28.6%
O=C(CC1C(=O)NCCN1Cc1cccc(F)c1)NC1CCCCC1 (stereo not drawn) -44.7%
CCN(CCn1cccn1)C(=O)CC1C(=O)NCCN1CCc1ccccc1 (stereo not drawn) -40.9%
COc1ccc(-c2cn3c(C)c(C(=O)Nc4cccc(NC(C)=O)c4)sc3n2)cc1 -22% [at 16 µM]
Cn1cc(S(=O)(=O)N2CCOCC2)cc1C(=O)Nc1cccc(Cl)c1 -25.3%
COc1cccc(CN2CCC2(C)C(=O)Nc2cccc(Oc3ccccc3)c2)c1OC (stereo not drawn) -31.8%
CC(=O)c1ccc([C@H]2C[C@@]34CN(C(=O)OC(C)(C)C)S(=O)(=O)[C@H]3C[C@H]2O4)cc1 40.5%
c1ccc(Cc2cnc(N3CCN(Cc4csc5ccccc45)CC3)nc2)cc1 16.5%
O=C(NNC(=O)C(c1ccccc1)c1ccccc1)c1ccccn1 -20.2%
CC(C)(C)n1nc(Cc2cccc3ccccc23)c2c(N)ncnc21 16.9%
C[C@@H]1CN([C@H](C)CO)C(=O)c2cccc(NC(=O)c3ccncc3)c2O[C@@H]1CN(C)Cc1ccc(C(=O)O)cc1 -18.2%
COc1ccccc1N1CCN(Cc2ccc(O)c3ncccc23)CC1 41.3%
O=C(Nc1ccc(CN2CCOCC2)cc1)c1ccc(-c2cccc(Cl)c2)o1 117%
Cc1cc(C)nc(/N=C(\N)Nc2ccc(CC(=O)OC(C)C)cc2)n1 38.8%
CCC(=O)NC(=S)Nc1cccc(Cl)c1N1CCCCC1 43.4%
COc1ccc([Si](C)(C)[C@H]2[C@H](CCO)O[C@@]3(C(=O)N(Cc4cccc(N5CCOC5=O)c4)c4ccccc43)[C@@H]2C)cc1 -36.4%
O=C(NCc1ccccc1)c1ccc(C(=O)NCc2ccccc2)cc1 -58.9%
O=C(Nc1cccn(Cc2c(Cl)cccc2Cl)c1=O)c1ccc(Cl)cc1 55.6%
